# Assay results from PubChem BioAssay (NCATS).
# Inconclusive results are not listed. Where a call stands in place of a potency, no number is given. The source made the active and inactive calls. Calls come from the whole dose curve; as a rule, active = well fitted inhibition curve with a large enough effect; inconclusive = small, poorly fitted or top-dose-only effect; inactive = flat fitted curve, though single readings scatter.
# Biological target: Ubiquitin carboxyl-terminal hydrolase 1 (Homo sapiens) (UniProt O94782)
# Sequence (O94782 whole entry, looked up): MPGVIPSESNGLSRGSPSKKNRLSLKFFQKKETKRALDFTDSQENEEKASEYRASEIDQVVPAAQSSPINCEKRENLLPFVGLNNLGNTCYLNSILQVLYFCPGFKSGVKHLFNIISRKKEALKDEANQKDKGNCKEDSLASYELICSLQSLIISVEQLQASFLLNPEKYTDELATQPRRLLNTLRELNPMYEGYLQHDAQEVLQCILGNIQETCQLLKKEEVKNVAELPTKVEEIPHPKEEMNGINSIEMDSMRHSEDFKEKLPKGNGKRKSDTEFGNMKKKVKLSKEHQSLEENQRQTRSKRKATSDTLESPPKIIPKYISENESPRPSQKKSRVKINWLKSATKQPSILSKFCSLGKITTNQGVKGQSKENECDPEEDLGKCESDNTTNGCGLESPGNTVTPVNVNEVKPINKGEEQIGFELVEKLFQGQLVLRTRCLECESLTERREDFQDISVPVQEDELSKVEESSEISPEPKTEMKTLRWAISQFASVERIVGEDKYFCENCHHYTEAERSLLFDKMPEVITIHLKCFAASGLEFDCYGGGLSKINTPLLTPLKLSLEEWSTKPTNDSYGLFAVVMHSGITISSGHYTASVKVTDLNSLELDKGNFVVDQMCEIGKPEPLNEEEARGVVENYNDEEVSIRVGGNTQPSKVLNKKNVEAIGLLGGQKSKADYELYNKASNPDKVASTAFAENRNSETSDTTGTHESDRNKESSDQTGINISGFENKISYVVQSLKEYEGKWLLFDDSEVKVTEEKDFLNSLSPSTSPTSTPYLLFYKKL
# Test: Inhibitors of USP1/UAF1: Pilot qHTS (AID 504865); note: nearly all actives have a fitted effect of over 35% in size
# Conditions: purified USP1/UAF1, Ub-rhodamine cleavage fluorescence; series mostly up to 114 µM
# Excerpt: Deubiquitinating enzymes (DUBs) are a class of enzymes that can cleave isopeptide bond formed between the C-terminal carboxylate of ubiquitin and a lysine side-chain amino group on the target protein. Among them, ubiquitin specific proteases (USPs) constitute the largest DUB family. Human USPs are emerging as promising targets for pharmacological intervention because of their connection to a number of human diseases, including prostate, colon and breast cancer (1, 2), pediatric acute lymphoblastic leukemia (3), and familial cylindromatosis (4). The advantage of inhibiting USPs lies in the potential specificity of therapeutic intervention that can lead to better efficacy and reduce nonspecific side effects.
# In a collaboration between the University of Delaware and the NIH Chemical Genomics Center, a high-throughput screen assay was developed to screen for USP1/UAF1 inhibitors. This miniaturized assay has a fluorescent read-out and is used to screen the NIH Molecular Libraries Small Molecule Repository (MLSMR) in order to identify a small molecule that inhibits USP1.
# NIH Chemical Genomics Center [NCGC]
# NIH Molecular Libraries Probe Centers Network [MLPCN]
# Assay Submitter (PI): Zhihao Zhuang, University of Delaware
# 1. Priolo, C., et al. (2006) The isopeptidase USP2a protects human prostate cancer from apoptosis. Cancer Res 66, 8625-8632
# 2. Popov, N., et al. (2007) The ubiquitin-specific protease USP28 is required for MYC stability. Nat Cell Biol 9, 765-774
# 3. De Pitta, C., et al. (2005) A leukemia-enriched cDNA microarray platform identifies new transcripts with relevance to the biology of pediatric acute lymphoblastic leukemia. Haematologica 90, 890-898
# 4. Kovalenko, A., et al. (2003) The tumour suppressor CYLD negatively regulates NF-kappaB signalling by deubiquitination. Nature 424, 801-805
# 3 microliters of reagents (buffer in columns 3 and 4 as negative control and 1nM USP1/UAF1 complex in columns 1, 2, and 5-48) are dispensed into Greiner black solid bottom 1536-well assay plates. Compounds are then transferred via Kalypsys pin tool equipped with 1536-pin array (10nl slotted pins, V&P Scientific, San Diego, CA). Following an incubation step of 15 min at room temperature, 1ul of Ub-Rho substrate (150nM final concentration) is added to initiate the reaction. The plates are immediately centrifuged at 1000 rpm for 15 seconds, and subsequently transferred to a ViewLux high-throughput CCD imager (PerkinElmer) wherein kinetic measurements of fluorescence are acquired using 480 nm excitation/540 nm emission filter set (6 reads every 60 seconds, see Table 1). All reagents are diluted in an assay buffer consisting of 50mM HEPES (pH 7.8), 0.5mM EDTA, 0.1 mg/ml BSA, 1mM TCEP, and 0.01% Tween-20.
# Potency is the fitted concentration of half-maximal effect.
row,SMILES,Potency
1,COc1cc(C2c3cc4c(cc3C(OC(C)=O)[C@H]3COC(=O)C23)OCO4)cc(OC)c1OC (stereo not given in full),inactive
2,C[C@@]12CC(c3ccoc3)OC(=O)C1CC[C@@]1(C)C2C2C=C[C@@]1(O)C(=O)O2 (stereo not given in full),inactive
3,CC(C)=CCCC1(C)C=Cc2c(O)c3c(c(CC=C(C)C)c2O1)OC12C(=CC4CC1C(C)(C)OC2(C/C=C(/C)C(=O)O)C4=O)C3=O (stereo not given),20 µM (active)
4,N#CC(O[C@@H]1OC(COC2OC(CO)C(O)C(O)[C@@H]2O)C(O)C(O)C1O)c1ccccc1 (stereo not given in full),inactive
5,COC1CC(OC2CC[C@@]3(C=O)C4CC[C@]5(C)C(C6=CC(=O)OC6)CC[C@@]5(O)C4CC[C@]3(O)C2)OC(C)C1O (stereo not given in full),inactive
6,C=C1CC[C@H](O)C/C1=C/C=C1\CCC[C@]2(C)[C@H]1CC[C@H]2[C@@H](C)CCCC(C)C,inactive
7,CCN1C[C@@]2(OC(=O)c3ccccc3NC(C)=O)CCC(OC)[C@@]34C5CC6C(OC)C[C@@](O)(C(CC23)[C@@H]14)C5(O)C6OC (stereo not given in full),inactive
8,CC(C)N(CC[C@@](C(N)=O)(c1ccccc1)c1ccccn1)C(C)C,inactive
9,CC(C)C[C@H]1C(=O)N2CCC[C@@H]2[C@@]2(O)O[C@](NC(=O)[C@@H]3C=C4c5cccc6[nH]cc(c56)C[C@@H]4N(C)C3)(C(C)C)C(=O)N12,14.1 µM (active)
10,CN1CCC2=C[C@H](O)[C@@H]3OC(=O)c4cc5c(cc4[C@H]3[C@H]21)OCO5,inactive
11,COc1cc(C(=O)OC2C[C@H]3CC[C@@H](C2)N3C)ccc1O (stereo not given in full),inactive
12,CCN1C[C@@]2(COC)[C@H]3[C@@H](OC)[C@H]4C1[C@@]3([C@H](OC)C[C@@H]2O)[C@H]1C[C@@]2(O)[C@@H](OC(=O)c3ccccc3)[C@@H]1[C@@]4(OC(C)=O)[C@H](O)[C@@H]2OC,inactive
13,C=C[C@H]1CN2CC[C@@H]1C[C@H]2[C@@H](O)c1ccnc2ccccc12,inactive
14,CN1CCN(c2ncc3ncc(=O)n(C)c3n2)CC1,inactive
15,CC1(C)C(O)CC(=O)[C@]2(C)C1CC(=O)[C@]1(C)C2CC[C@@]2(C)C(c3ccoc3)OC(=O)C3O[C@@]321 (stereo not given in full),inactive
16,CN1C(=O)CCS(=O)(=O)[C@@H]1c1ccc(Cl)cc1,inactive
17,O=C1CC2OCC=C3CN4CC[C@]56c7ccccc7N1[C@H]5[C@H]2C3C[C@H]46 (stereo not given in full),inactive
18,C[N+]1([O-])[C@@H]2CC[C@H]1CC(OC(=O)[C@@H](CO)c1ccccc1)C2 (stereo not given in full),inactive
19,C[C@H](N)[C@@H](O)c1ccccc1,inactive
20,C/C=C/c1ccc2c(c1)OCO2,inactive

row,SMILES,Potency
1,ClC(Cl)=C(c1ccc(Cl)cc1)c1ccc(Cl)cc1,inactive
2,COc1c2c(cc3c1OCO3)C13C=CC(OC)CC1N(C2)CC3O (stereo not given),inactive
3,O=C(NC(=O)c1ccccc1Cl)Nc1ccc(OC(F)(F)F)cc1,inactive
4,COc1ccc2c(c1O)-c1c(OC)c(OC)cc3c1[C@H](C2)N(C)CC3,inactive
5,COC[C@]12CN(C=O)C3C4C(OC)C1[C@@]3(C1CC3(O)C(OC)C(O)C4(OC(C)=O)C1C3OC(=O)c1ccccc1)[C@@H](OC)CC2O (stereo not given in full),inactive
6,COc1ccc2c(c1OC)C(=O)O[C@H]2[C@H]1c2cc3c(cc2CCN1C)OCO3,inactive
7,O=c1ccc2cc(O[C@H]3O[C@@H](CO)[C@@H](O)[C@@H](O)[C@@H]3O)c(O)cc2o1,inactive
8,O=C1C=C2C=CC3C[C@@]2(O1)C1CCCCN31 (stereo not given in full),inactive
9,CC(=O)[C@@H]1CC[C@H]2[C@H]3CC[C@H]4C[C@@H](O)CC[C@]4(C)[C@@H]3C(=O)C[C@@]12C,inactive
10,C=C1C2CCC3[C@@](CC[C@@H]4C(C(=O)O)CC(OC5OC(CO)C(OS(=O)(=O)O)C(OS(=O)(=O)O)C5OC(=O)CC(C)C)C[C@]34C)(C2)C1O (stereo not given in full),inactive
11,CNC(=O)CSP(=S)(OC)OC,inactive
12,CCc1cccc(CC)c1N(COC)C(=O)CCl,inactive
13,COc1cc2c(cc1O)[C@H]1Cc3ccc(OC)c(O)c3CN1CC2,10 µM (active)
14,O=C(O)CCC1NCC2CC1CN1CCCCC21 (stereo not given),inactive
15,O=C(CC[N+](=O)[O-])OCC1OC(O)C(OC(=O)CC[N+](=O)[O-])[C@@H](OC(=O)CC[N+](=O)[O-])C1OC(=O)CC[N+](=O)[O-] (stereo not given in full),inactive
16,CC(C)[C@@]1(NC(=O)[C@@H]2C[C@H]3c4cccc5[nH]cc(c45)C[C@@H]3N(C)C2)O[C@]2(O)[C@H]3CCCN3C(=O)CN2C1=O,inactive
17,C=C[C@]12CN(C)[C@H]3C1[C@@]1(C(=O)Nc4ccccc41)[C@H]1C[C@H]2[C@H]3CO1,inactive
18,C=C(C)C1Cc2c(ccc3c(=O)c4c(oc23)COc2cc(OC)c(OC)cc2-4)O1 (stereo not given),inactive
19,O=C1C=C2C=C[C@H]3C[C@@]2(O1)[C@H]1CCCCN31,inactive
20,CC(C)N1C(=O)c2ccccc2NS1(=O)=O,inactive
